Compound activity deposited in PubChem by University of Kansas High Throughput Screening Laboratory.
Pf apPOL block = Pf-apPOL inhibitors, biochemical, fluorescence | Plasmodium falciparum apicoplast DNA polymerase (apPOL) | Recombinant Pf-apPOL, molecular beacon fluorescence, 1.5 h | inhibition, % at 10 µM | hit rate 0.25% among 210,000 | AID 1794808, 2022
mHTT CaM bind = mutant huntingtin-calmodulin interaction inhibitors – biochemical, AlphaScreen, primary screen; AID 1671202, 2021; AlphaScreen His-mHTT/GST-CaM binding, luminescence; hit rate 3.6% among 190,000; inhibition, % at 15 µM; P42858;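 note: 0% = both proteins with DMSO and 100% = one protein alone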
Numbers without * were called inactive; i = inactive; . = no result shown. Rows were chosen to be rich in hits. Some 3.6% of all compounds tested hit in one or more screens of this group. Cut-off read from the data, not from the text of the source: active = inhibition above about 50%; inactive = the rest.

SMILES	Pf apPOL block	mHTT CaM bind
CCNC(=O)c1cc(C)nc2ccc(Cl)cc12	-3.3	-5.4
COCCN1C(=O)c2ccccc2C(C(=O)Nc2cccc(C)n2)C1c1ccc(F)cc1 (stereo unspecified)	3.7	-5.0
CC(C)(C)NC(=O)C1CCN(c2cccc(F)c2)C1=O (stereo unspecified)	-3.1	-2.3
O=C(C=Cc1ccc2ccccc2n1)c1ccc(O)cc1	-8.4	6.5
COc1ccc(NC(=O)C2CC(=O)N(CCc3c[nH]c4ccc(F)cc34)C2)cc1 (stereo unspecified)	12.8	22.1
CCC(=O)Nc1ccc(C2(C(=O)NCCN3CCCC3)CCCCC2)cc1	0.7	-2.0
O=C(c1ccc2c(c1)nc1n2CCCCC1)N1CCN(c2ccccc2)CC1	-4.9	11.1
CC1=C(C(=O)Nc2cccc(C(F)(F)F)c2)C(c2cccc([N+](=O)[O-])c2)C2=C(CCCC2=O)N1 (stereo unspecified)	-6.6	52.0*
Cc1c(Cl)cccc1NC(=O)C1CCN(c2nccnc2Oc2ccccc2)CC1	0.6	2.6
COCC(C)NC(=O)C(c1ccccc1)c1ccccc1 (stereo unspecified)	-9.4	-8.9
O=C(Nc1cccc2ccc(-n3ccnc3)nc12)c1ccsc1	-6.1	51.2*
CCOc1cccc(C2CC(c3cccc(OC)c3)=NC3(CCN(C)CC3)N2)c1O (stereo unspecified)	3.6	34.9
O=C(NC1CCN(Cc2ccccc2)CC1)C1CCN(c2ccncc2)CC1	6.7	-15.2
CC1CCCCN1CC(=O)N1N=C(c2ccc(F)cc2)CC1c1cccn1C (stereo unspecified)	-2.1	59.6*
CCOc1ccc(/C=C2\N=C(c3cc([N+](=O)[O-])cc([N+](=O)[O-])c3)OC2=O)cc1	0.1	56.0*
C/C(=C\c1ccccc1)c1nc(Cc2c(F)cccc2Cl)no1	7.9	-22.0
O=C1OC(c2ccc(Cl)c([N+](=O)[O-])c2)=N/C1=C\c1cccc(F)c1	4.0	3.0
CCc1ccc(NC(=O)N2CCn3cccc3C2Cc2ccccc2)cc1 (stereo unspecified)	-1.9	18.0
COC(=O)C(NC(=O)N1CCc2c(nc(-c3ccc(OC)cc3)[nH]c2=O)C1)C(C)C (stereo unspecified)	1.0	16.7
C=CCOc1c(Cl)cc(/C=C2\C(=O)ON=C2C)cc1OC	-1.1	35.0
Cc1ccc(Nc2cc(C)nc(-c3ccccc3O)n2)cc1	-5.2	-18.0
COc1cc(C)c(CN2CCc3c([nH]c4ccccc34)C2)cc1C	-7.3	99.7*
CCNC(=O)c1sc(-c2ccc(F)cc2)nc1C	-6.8	-2.8
CC1=CC(=O)C(C(C)C)=C/C1=N\OC(=O)c1ccc(C)cc1	-5.5	i
COc1ccc(-c2ccc(/C=C/c3cc(C(F)(F)F)[nH]c(=O)n3)o2)cc1Cl	7.2	99.0*
SMILES	Pf apPOL block	mHTT CaM bind
Cc1ccc(NC(=O)c2cc3ccccc3oc2=O)c(Br)c1	-3.3	5.0
CCCCCCCCCn1c[n+](CCCCCCCCC)c2cc(C)c(C)cc21	.	100.2*
CCOc1cc(/C=C2\SC(=N)NC2=O)ccc1OCc1ccc(F)cc1	-4.0	60.0*
Cc1ccn2c(NCc3ccccc3)c(-c3ccccc3O)nc2c1	1.1	80.5*
CC1(C)C(C=C(Cl)Cl)C1C(=O)Nc1cccc(C(F)(F)F)c1 (stereo unspecified)	-0.8	53.0*
Oc1ccc(/C=N/n2cnnc2)c(O)c1	.	i
O=C(Nc1nnc2ccccn12)C1CCC1	3.4	1.2
Brc1cccc(C2CC(c3cccs3)n3ncnc3N2)c1 (stereo unspecified)	-4.4	0.0
CCOc1ccc(CCNC(=O)Cn2nnc(-c3ccc(F)cc3)n2)cc1OCC	-41.0	-1.0
Cc1ccc2c(c1)NC1(CCN(C(=O)c3ccc(Cl)cc3)CC1)c1cccn1-2	-5.7	52.8*
CCNC(=O)CN1CCN(Cc2ccc3c(c2)OCO3)CC1	-2.6	2.7
C=CCc1c(C)c(C#N)c2nc3ccccc3n2c1NCCCN(CC)CC	-74.3	-6.0
Cc1cccc(COC[C@H](Cc2ccccc2)N2CCN(C(=O)c3cc(Cl)cc(Cl)c3)CCC2=O)c1	-2.4	-0.3
COc1cc(/C=C(\C#N)c2nc3ccc(C)cc3[nH]2)ccc1OCC(=O)O	-1.7	11.2
OCCNc1nc(NCc2ccc3c(c2)OCO3)nc2c1cnn2-c1ccc(F)cc1	-8.1	67.0*
COc1ccc(NCc2ccc(SC)cc2)cc1OC	0.2	80.5*
CCCCNC(=O)Cn1c(=O)n(-c2ccc(OCC)cc2)c(=O)c2sccc21	5.9	-6.0
O=[N+]([O-])c1ccc(S(=O)(=O)n2cccn2)cc1	12.7	8.0
CC(=O)NC(c1cccs1)c1ccc2cccnc2c1O (stereo unspecified)	2.2	100.0*
CCCNC(=O)Nc1cccn2nc(C)nc12	-3.6	-3.3
Cc1cccc(Oc2cc(NC(=O)Cn3cnc([N+](=O)[O-])n3)cc([N+](=O)[O-])c2)c1	4.0	57.0*
O=C(c1cccc([N+](=O)[O-])c1)N1CCOCC1	-4.6	0.4
Cc1ccc(N2CC(C(=O)NCCc3cccs3)CC2=O)cc1 (stereo unspecified)	1.7	12.4
Cn1nc(C(=O)NCc2ccc(Cl)cc2)c2c1CCN(C(=O)c1c(F)cccc1F)C2	-4.3	57.9*
O=C(c1c[nH]c2ccccc12)N1CCC2(CC1)NC(=O)N(Cc1ccccc1)C2=O	1.9	62.1*
SMILES	Pf apPOL block	mHTT CaM bind
Cc1cccc(COc2cccc(-c3noc(C)n3)c2)c1	-0.9	-181.0
CN1C(=O)C2(C(C#N)=C(N)OC3=C2C(=O)CCC3)c2ccccc21 (stereo unspecified)	-0.7	-3.0
COc1cccc(NC(=O)CSc2nc3n[nH]c(C)c3c(=N)n2-c2ccc(C)cc2)c1	0.2	57.0*
O=C(Nc1ccc2c(c1)OCCO2)C1CC(=O)N(CCc2c[nH]c3ccc(Cl)cc23)C1 (stereo unspecified)	1.5	76.0*
COc1ccc(NC(=O)c2cc3c(s2)CN(C2CCCC2)C3)cc1	-0.8	2.8
CC(=O)N1CCc2cc(N3CC(C(=O)Nc4cc(F)ccc4Cl)CC3=O)ccc21 (stereo unspecified)	-1.2	3.8
N#C/C(=C\Nc1ccc(F)cc1)c1nc(-c2ccc3c(c2)OCO3)cs1	0.4	11.2
Cc1cccc(N2CCN(C(=O)c3noc4c3CCCC4)CC2)c1C	-2.6	-24.1
Fc1ccc2c(c1)Sc1ccccc1N2	-10.4	73.6*
CCC(C)N1C(=O)C(C)NC12CCN(S(=O)(=O)c1ccc(F)cc1)CC2 (stereo unspecified)	-1.4	2.8
O=[N+]([O-])c1ccc(/C=C/CNc2cccc(F)c2)o1	4.0	58.7*
Cc1nnsc1C(=O)N1CCN(c2ccc(N3CCCCC3C)nn2)CC1 (stereo unspecified)	-5.6	4.7
O=C1C(=O)N(CCc2ccccc2)c2ccc(Cl)cc21	-4.1	34.0
COC(=O)c1sccc1NC(=O)CC1C(=O)NCCN1C(=O)c1sc2ccccc2c1Cl (stereo unspecified)	-8.4	.
CN(C)CC1CN(C(=O)c2ccc3ncccc3c2)CC12CCOCC2 (stereo unspecified)	-7.9	-6.6
O=C(c1cc2cc(Cl)ccc2[nH]1)N1CCC(c2noc(-c3ccccc3)n2)CC1	7.7	83.4*
